An excerpt weighted towards active compounds, which were near 2.8% of everything screened.
KDM5B inhibitor: Primary screen for KDM5B Histone Demethylases FDH-coupled qHTS; Potency, µM (titrated, usually from 57.7 µM), actives largely listed as inhibitors; KDM5B demethylase, FDH-coupled NADH fluorescence (FDH is formaldehyde dehydrogenase); 220,000 tested, 2.6% active; also: potency is read from the fitted curve at half-maximal effect; 0% is about no effect; nearly all actives have a fitted effect of over 70% in size
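Measured: NADH fluorescence change, 30 min, RT. System: KDM5BΔAP 200 nM final, H3K4me3 peptide, α-KG, Fe(II), ascorbate, NAD⁺ plus FDH, pH 7.5 HEPES. Compounds: titrated, 10 min pre-incubation with enzyme.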
HEK293 viab: GF-AFC viability counterscreen for inhibitors of alpha-synuclein gene (SNCA) expression | HEK-293-SNCA-luc viability, GF-AFC fluorescence, 24 h | Potency, µM (highest dose often 57.1 µM), without a hit: at the highest dose activity change, negative = cytotoxicity, usual class: cytotoxic | 150,000 tested, 0.12% active | AID 1671193, 2021;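 also: potency is read from the fitted curve at half-maximal effect; 0% = DMSO-treated cells and -100% = medium-only wells without cells; nearly all actives have a fitted effect of over 30% in size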
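HEK-293-SNCA-luc cells (1500/well) plated 24 h, then exposed 24 h to a dilution series; GF-AFC added 30 min at 37C, fluorescence 405/540 nm; normalised to medium-only and DMSO wells, Hill fit.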
IP6K1 inhibitor: Primary qHTS assay for small molecule inhibitors of Inositol hexaphosphate kinase 1 (IP6K1). activity change, % (series mostly up to about 58 µM). AID 1645851, 2021. IP6K1 kinase, ADP-Glo luminescence, 2 h; stronger effect = lower value. 140,000 tested, 0.81% active; in the data active = activity change below about -25%; also: % is scaled to controls: 0 for no effect and ±100 for the full control effect
Target sequence (Q92551 whole entry, looked up): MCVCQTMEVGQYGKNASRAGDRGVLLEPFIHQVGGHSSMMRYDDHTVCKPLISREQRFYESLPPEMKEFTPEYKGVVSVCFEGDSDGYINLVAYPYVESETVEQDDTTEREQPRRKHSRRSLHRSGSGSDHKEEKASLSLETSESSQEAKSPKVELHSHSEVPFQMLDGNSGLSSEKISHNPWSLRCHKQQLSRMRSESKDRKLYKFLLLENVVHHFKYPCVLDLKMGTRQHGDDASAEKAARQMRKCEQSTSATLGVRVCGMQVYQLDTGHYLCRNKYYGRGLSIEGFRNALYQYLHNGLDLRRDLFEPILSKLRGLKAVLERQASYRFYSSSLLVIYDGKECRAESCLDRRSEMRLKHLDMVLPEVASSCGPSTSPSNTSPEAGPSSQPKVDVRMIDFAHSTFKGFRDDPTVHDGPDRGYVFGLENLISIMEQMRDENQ
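ADP-Glo luminescence measures ADP made by human IP6K1 during a 2 h RT reaction with ATP/IP6 (mix at 1.3 mM/130 uM); top library doses 57.5 and 19.1 uM final.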
SNCA expr inh: Primary qHTS assay for inhibitors of alpha-synuclein gene (SNCA) expression; 140,000 tested, 0.17% active; Potency, µM (series often up to 57.2 µM), inactives show top-dose activity change, negative = inhibition, most hits filed as inhibitors; HEK-293 SNCA-luciferase knock-in, luminescence, 24 h;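 also: potency is read from the fitted curve at half-maximal effect; plate controls were DMSO cells for no effect and cell-free wells for full effect; nearly all actives have a fitted effect of over 45% in size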
IP6K1 inh cnf: Confirmatory qHTS assay for small molecule inhibitors of Inositol hexaphosphate kinase 1 (IP6K1); recombinant IP6K1 kinase, ADP-Glo luminescence, 2 h; Potency, µM (doses to about 49 µM), for inactives: at the top dose activity change, negative = inhibition, usual class: inhibitors; shares compounds with IP6K1 inhibitor; 1,200 tested, 13% active; also: potency is read from the fitted curve at half-maximal effect; % is scaled to controls: 0 for no effect and ±100 for the full control effect; nearly all actives have a fitted effect of over 65% in size
* hit, by the source's call; i = inactive; ? = inconclusive; / = no result shown; ! = not active in a repeat; [ ] = dose if it differs, or a comment. Unless noted, calls follow the shape of the dose curve; as a rule, active = well fitted curve in the direction sought with a large enough effect; inconclusive = small, poorly fitted or top-dose-only effect, or another doubt; inactive = no such curve, though single readings can be large; an effect the other way counts as inactive or inconclusive.

SMILES	KDM5B inhibitor	HEK293 viab	IP6K1 inhibitor	SNCA expr inh	IP6K1 inh cnf
CCCCCCCC(=O)[O-].CCCCCCCC(=O)[O-].[Zn+2]	/	-24%[23.9 µM]	-36*	-52%[25.6 µM]	?
Cc1ccc(NC(=S)NCCc2ccccc2)cc1	i	/	/	/	/
CCc1nnc(NC(=O)c2nc(S(=O)(=O)Cc3ccc(C)cc3)ncc2Cl)s1	?	28µM*	-33*	?	-10%
CC(C)Oc1ccc2c(NC(=O)CN3CCCC3=O)nn(Cc3ccccc3)c2c1	i	-7%	-33*	22%	-4%
Cc1ccc(NC(=O)CSCc2cnn(-c3ccccc3)c2-n2cccc2)c(C)c1	i	-4%	-28*	-28%	2%
COc1cc(NC(=O)Cn2c(=O)nc(-c3ccccc3F)c3cc(Cl)ccc32)cc(OC)c1	i	?	-28*	?	?
COc1ccc(CN2CC[C@H](c3nnc(-c4ccncc4)o3)C2)cc1	i	6%[87.6 µM]	1	-14%[87.6 µM]	/
CCc1noc(-c2cccn3c(CNC(=O)Cc4c[nH]c5ccccc45)nnc23)n1	?	8%	13	-1%	/
CCn1nc(C(=O)OCc2nc(-c3cccc(Br)c3)no2)c2ccccc2c1=O	i	/	/	/	/
CCOC(=O)C1CCN(Cc2cn3c(-c4ccc(OC)cc4)nnc3s2)CC1	i	-8%	-25*	40%	13%
COc1ccc(COC(=O)C2=C(C)NC3=C(C(=O)CCC3)C2c2ccccc2C(F)(F)F)cc1 (stereo not drawn)	i	/	/	/	/
Cc1ccc2c(c1)N(C(=O)N1CCC(C(=O)NCCC3=CCCCC3)CC1)CC(C)O2 (stereo not drawn)	i	4%	-39*	-5%	-11%
Cc1ccc(OCC(=O)Nc2ccccc2OCc2cc(=O)n3ccccc3n2)cc1C	i	10%	-27*	29%	-4%
CCN(CC)c1cc(CCC(=O)NCCc2cccnc2)ccn1	?	-10%	3	11%	/
CCCC(=O)c1cc(O)c(O)cc1O	/	-14%	-96*	30%	?
CNC(=O)c1cccc(-c2cnc(Nc3ccc(N4CCOCC4)cc3)c3c2CCO3)c1	?	-23%[87.6 µM]	-19	96%[87.6 µM]	/
N[C@@H](Cc1cc(I)c(Oc2cc(I)c(O)c(I)c2)c(I)c1)C(=O)O	/	-17%	-25	0%	/
CC(=O)c1cccc(NC(=O)Nc2nnc(N3CCCC3)s2)c1	i	-4%	-38*	-26%	-19%
COc1cccc(OC(=O)CSc2nnc(-c3ccc4c(c3)OCO4)o2)c1	?	2%	-32*	?	?
COc1cccc(-c2ccc(C(=O)N3CCC(NC(=O)Nc4ccccc4)CC3)cc2)c1	/	-2%[12.5 µM]	-7	-23%	/
O=C1c2c(O)ccc(O)c2C(=O)c2c(NCCNCCO)ccc(NCCNCCO)c21	/	?	-39*	1.2µM*!	?
CC(C)(C)CN1Cc2cc3c(cc2N(CC(O)COc2ccccc2)CCC1=O)OCO3 (stereo not drawn)	/	/	10	/	/
C=CCn1c(SC)nc2c1c(=O)[nH]c(=O)n2C	i	/	/	/	/
COc1ccc(Nc2ccnc(N3CCCC(C(=O)NCc4cccc(OC)c4)C3)n2)cc1 (stereo not drawn)	/	?	-4	?	/
CS(=O)(=O)N1CCC(NC(=O)c2ccc3ccccc3n2)CC1	i	/	/	/	/
SMILES	KDM5B inhibitor	HEK293 viab	IP6K1 inhibitor	SNCA expr inh	IP6K1 inh cnf
CC(C)c1cc(C(C)C)c(CC(=O)NS(=O)(=O)Oc2c(C(C)C)cccc2C(C)C)c(C(C)C)c1	/	-28%	-32*	23%	?
O=C(NCCc1cnc[nH]1)c1ccc(-c2ncc3cnc(-c4ccccc4)cn23)cc1	/	3%[87.6 µM]	-2	-22%[87.6 µM]	/
Cc1cc(C)c(NC(=O)Cn2c(=O)n(-c3ccc(F)cc3)c(=O)c3c(C)c(C(=O)N(C)C)sc32)c(C)c1	i	13%	-27*	4%	-6%
Cc1cc(C(=O)N[C@H]2[C@H](O)[C@H](O)C[C@@H]2c2ccc(N3CCOCC3)nc2)n(C)n1	?	0%[87.6 µM]	-2	-1%[87.6 µM]	/
CCOC(=O)c1cc2c(=O)n3ccccc3nc2n(Cc2ccco2)c1=NC(=O)c1cccc(C)c1	?	?	-36*	-24%	?
O=C(Nc1cc(F)ccc1F)C12CC3CC(CC(Cl)(C3)C1)C2	i	/	/	/	/
Cc1cc(C(=O)NC2CC(c3nnc(CN(C)C)n3C)C2)c2c(C)noc2n1 (stereo not drawn)	i	16%	-29*	37%	-7%
Cc1ccc(-n2cnnc2SCC(=O)Nc2nc3c(C)cccc3s2)cc1	i	/	/	/	/
Cc1cccc(CN2CCNc3cc(-c4ccnc(C)c4)ncc3C2)c1	?	?	-29*	0%[87.6 µM]	-17%
O=C(NC1CCCC1)c1cc(Sc2cccc(Cl)c2)nc2ccccc12	i	/	/	/	/
Cc1ccc(OCC(=O)Nc2ccc3nc(SCCOc4ccccc4)sc3c2)cc1	i	1%	-27*	33%	0%
CCn1c2c(c(=O)n3ncc(C(=O)Nc4ccc(C(=O)OC)cc4)c13)CN(Cc1ccc(OC)cc1)CC2	?	4%	-35*	-4%	-6%
O=C(Oc1ccccc1F)c1nc(SCc2ccccc2F)ncc1Cl	?	9%	-33*	6%	-19%
Cc1cccc(C(=O)NCc2nnc(SCC(=O)NC3CCCCC3)n2-c2ccccc2)c1	i	/	/	/	/
COCCCNc1nc(NCc2ccccc2OC)c2cnn(C)c2n1	?	10%	-30*	-16%	-14%
O=Cc1ccc(-c2ccc(C(=O)O)cn2)cc1	22µM*	2%[87.6 µM]	-27*	9%[87.6 µM]	6%
O=C1NC(=O)/C(=C/c2ccc3c(c2)OC(F)(F)O3)S1	/	-5%	-37*	119%	?
NC(=O)c1c(NC(=O)CSc2ccccn2)sc2c1CCCC2	i	/	/	/	/
C/C(=N/NC(=S)NC(C)C)c1ccc(C2CCCCC2)cc1	i	/	/	/	/
Cc1cc(C)cc(N(CC(=O)Nc2ccc(C)cc2Cl)S(=O)(=O)c2c(C)[nH]c(=O)[nH]c2=O)c1	i	-5%	-27*	-35%	25%
CC(C)CC(NC(=O)C1=NNC(=O)CC1)c1nnc2n1CCNCC2 (stereo not drawn)	i	-5%	-40*	3%	-9%
COc1cccc(-c2cnc3[nH]cc(CC(N)=O)c3c2)c1	35µM*	4%[87.6 µM]	-44*	0%[87.6 µM]	?
NC[C@H](O)c1ccc(O)c(O)c1	/	5%	-70*	9%	-19%
N#Cc1ccc(S(=O)(=O)N2CCC(C(=O)N3CCCC3c3ccc4c(c3)OCCO4)CC2)cc1 (stereo not drawn)	i	/	/	/	/
